Measurements taken from the supplement of paper PMC6555819.

What was measured:
Assay in all cases: PBM binding z-score (relative to random genomic background probes); higher = stronger binding; sequences stand for … in GC…GCGATTGACAGCGTAGAATGAAGG
[1] = tested on: FXR:RXRa (NR concentration 270 nM, RXRa partner concentration 90 nM)
Outline: (§1)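 For binding z-scores, the reference was random background probes on custom Agilent 4×180K protein-binding microarrays. These arrays were incubated 1 h with ligand-free nuclear receptor dimers in PBS pH 7.4, 2% milk, 0.02% Triton X-100, 1 mM DTT, 0.2 mg/mL BSA and 0.4 mg/ml salmon testes DNA. Fluorescence was scanned after antibody detection of each partner (one per run) and regression-normalized.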

[2] = tested on: LXRa:RXRa (NR concentration 270 nM, RXRa partner concentration 90 nM)
Outline: as §1

[3] = tested on: LXRa homodimer (NR concentration 270 nM)
Outline: as §1

[4] = tested on: LXRb:RXRa (NR concentration 270 nM, RXRa partner concentration 90 nM)
Outline: as §1

[5] = tested on: LXRb homodimer (NR concentration 270 nM)
Outline: as §1

[6] = tested on: PPARa:RXRa (NR concentration 270 nM, RXRa partner concentration 90 nM)
Outline: as §1

[7] = tested on: PPARg:RXRa (NR concentration 180 nM, RXRa partner concentration 90 nM)
Outline: as §1

[8] = tested on: PPARg:RXRa 270nM:90nM, anti-RXR (NR concentration 270 nM, RXRa partner concentration 90 nM)
Outline: as §1

[9] = tested on: PPARg:RXRa 30nM:10nM, anti-RXR (NR concentration 30 nM, RXRa partner concentration 10 nM)
Outline: as §1

[10] = tested on: PPARg:RXRa 90nM:30nM, anti-RXR (NR concentration 90 nM, RXRa partner concentration 30 nM)
Outline: as §1

Row | Sequence | PBM binding z-score [1] | PBM binding z-score [2] | PBM binding z-score [3] | PBM binding z-score [4] | PBM binding z-score [5] | PBM binding z-score [6] | PBM binding z-score [7] | PBM binding z-score [8] | PBM binding z-score [9] | PBM binding z-score [10]
1 | ATATGTAGGTTACATCCGGGTCATTCAAGCTATG | 2.46 | 4.38 | 1.74 | 3.45 | 0.746 | 4.7 | 6.29 | 5.22 | 2.73 | 4.53
2 | CCTACTGGGCCACGAAAGGTCATTAATTCAGTGA | 3.16 | 4.95 | 4.76 | 4.24 | 0.358 | 4.48 | 4.47 | 4.57 | 1.99 | 3.83
3 | CCTACTTGGCCATTCAGAGGTCATTGATCATATG | 3.12 | 4.37 | 6.52 | 4.31 | 1.21 | 3.83 | 0.976 | 2.46 | 0.88 | 1.77
4 | TCATATATGTAAAGGTGAAAGTCGAACGATATGA | 0.775 | 1.41 | -0.143 | 1.2 | -0.14 | 2.68 | 2.6 | 3.13 | 3.73 | 3.47
5 | ATATGTAGGTTAGCTGCGGTCATTCAGACTAGGC | 1.46 | 5.96 | 4.17 | 2.56 | 0.134 | 2.82 | 3.47 | 3.02 | 0.942 | 2.27
6 | CCTACTGGGCCACGAAGGGTCATTGATTCAGTGA | 2.42 | 2.97 | 0.54 | 2.41 | -0.798 | 3.68 | 3.11 | 3.45 | 1.17 | 2.58
7 | GGAACGAGGCCAAGTTGATAGCAGAGTTTGATGG | -0.211 | -0.562 | -0.768 | -0.914 | -0.878 | 0.0938 | 0.353 | 0.159 | -0.422 | -0.286
8 | CCTACTGGGCCACAGGTCATTGATTCCAATGCTC | 1.51 | 1.55 | 1.48 | 2.12 | 0.443 | 4.11 | 8.34 | 7.57 | 6.11 | 7.68
9 | ATCGAAAGGTCGTGAGGTGAGTATTCAGAAAGGC | 5.34 | 4.08 | -0.0279 | 3.34 | 0.35 | 5.12 | 4.06 | 4.24 | 1.5 | 2.96
10 | CCTCCAAGGTCAAAGGTCAGTGAAGAGATGACGG | 8.2 | 6.83 | 3.53 | 6.63 | 1.95 | 7.19 | 10.5 | 8.79 | 8.47 | 9.3
11 | AATACAGGGTCACCAGGCCAGAGTAGGTACGAAT | 7.09 | 5.86 | 0.943 | 4.55 | 0.722 | 6.07 | 8.01 | 6.75 | 3.76 | 5.35
12 | CGTCAAATTTCAACTAAGGTAACGTAAAGCACGC | 1.08 | 0.429 | 0.483 | 0.87 | 0.711 | 0.628 | 0.633 | 0.149 | 0.303 | 0.502
